Out of some 5,500 compounds screened, about 2,000 (36%) were called active. Inconclusive results (about 18%) are left out. The list shows a part of the results. Values without a mark were called inactive. No stated cut-off is given here; in the data, active means normalized growth mostly below about 0.91 (no sharp cut-off); inconclusive means no clear call, values can overlap the other calls; inactive means mostly above about 0.92.
Assay: chemical genetic growth profiling, strain panel (AID 1159580);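 further: tested at 20 µM; growth read once vehicle control cultures reached saturation at 30 °C; 1 = growth at the plate median or of vehicle wells; lower values mean less growth of the strain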
Details: S. cerevisiae deletion strains, growth OD

Structure (SMILES): COc1ccc(-c2cc(=O)c3ccccc3o2)cc1OC
- normalized growth (locus YAL013W, strain DEP1, hits give low values): 1.01
- normalized growth (locus YAL021C, strain ccr4, hits give low values): 0.942
- normalized growth (locus YAL026C, strain drs2, hits give low values): 0.838 (active)
- normalized growth (locus YAL030W, strain snc1, hits give low values): 0.91 (active)
- normalized growth (locus YBL061C, strain skt5, hits give low values): 0.898 (active)
- normalized growth (locus YBR009C, strain hhf1, hits give low values): 0.772 (active)
- normalized growth (locus YBR021W, strain FUR4, hits give low values): 0.896
- normalized growth (locus YBR023C, strain chs3, hits give low values): 0.842 (active)
- normalized growth (locus YBR171W, strain sec66, hits give low values): 0.917
- normalized growth (locus YBR229C, strain ROT2, hits give low values): 1.04
- normalized growth (locus YBR231C, strain swc5, hits give low values): 0.83 (active)
- normalized growth (locus YBR279W, strain paf1, hits give low values): 0.9 (active)
- normalized growth (locus YCL011C, strain gbp2, hits give low values): 0.824 (active)
- normalized growth (locus YCL016C, strain dcc1, hits give low values): 0.871 (active)
- normalized growth (locus YCL029C, strain bik1, hits give low values): 0.974
- normalized growth (locus YCL061C, strain MRC1, hits give low values): 0.904 (active)
- normalized growth (locus YCL069W, strain vba3, hits give low values): 0.921 (active)
- normalized growth (locus YCR088W, strain abp1, hits give low values): 0.929
- normalized growth (locus YDL005C, strain med2, hits give low values): 0.919
- normalized growth (locus YDL035C, strain GPR1, hits give low values): 0.824 (active)
- normalized growth (locus YDL040C, strain nat1, hits give low values): 0.939
- normalized growth (locus YDL074C, strain BRE1, hits give low values): 0.981
- normalized growth (locus YDL101C, strain DUN1, hits give low values): 1.02
- normalized growth (locus YDL185W, strain tfp1, hits give low values): 1.03
- normalized growth (locus YDL192W, strain arf1, hits give low values): 0.989
- normalized growth (locus YDR001C, strain nth1, hits give low values): 0.93
- normalized growth (locus YDR069C, strain doa4, hits give low values): 0.897 (active)
- normalized growth (locus YDR101C, strain arx1, hits give low values): 0.95
- normalized growth (locus YDR137W, strain rgp1, hits give low values): 0.681 (active)
- normalized growth (locus YDR150W, strain NUM1, hits give low values): 1.05
- normalized growth (locus YDR159W, strain sac3, hits give low values): 0.904
- normalized growth (locus YDR162C, strain NBP2, hits give low values): 1.01
- normalized growth (locus YDR195W, strain ref2): 1.13
- normalized growth (locus YDR297W, strain sur2, hits give low values): 0.927
- normalized growth (locus YDR318W, strain mcm21, hits give low values): 0.999
- normalized growth (locus YDR334W, strain swr1, hits give low values): 0.922
- normalized growth (locus YDR335W, strain msn5, hits give low values): 0.925
- normalized growth (locus YDR388W, hits give low values): 1.01
- normalized growth (locus YDR392W, strain spt3, hits give low values): 0.41 (active)
- normalized growth (locus YDR502C, strain sam2, hits give low values): 0.925
- normalized growth (locus YEL003W, strain gim4, hits give low values): 0.9 (active)
- normalized growth (locus YEL037C, strain rad23, hits give low values): 0.872 (active)
- normalized growth (locus YEL061C, strain CIN8 (second series), hits give low values): 0.913 (active)
- normalized growth (locus YEL061C, strain CIN8, hits give low values): 1.03
- normalized growth (locus YER015W, strain faa2, hits give low values): 0.932
- normalized growth (locus YER016W, strain bim1, hits give low values): 0.933
- normalized growth (locus YER110C, hits give low values): 1.04
- normalized growth (locus YER111C, strain swi4, hits give low values): 0.913
- normalized growth (locus YER155C, strain BEM2 (second series), hits give low values): 0.381 (active)
- normalized growth (locus YER155C, strain BEM2, hits give low values): 1.07
- normalized growth (locus YER167W, strain BCK2, hits give low values): 1.05
- normalized growth (locus YFR010W, strain ubp6, hits give low values): 0.889 (active)
- normalized growth (locus YGL078C, strain dbp3, hits give low values): 0.869 (active)
- normalized growth (locus YGL086W, strain mad1, hits give low values): 0.982
- normalized growth (locus YGL167C, strain pmr1, hits give low values): 0.878 (active)
- normalized growth (locus YGL173C, strain kem1, hits give low values): 0.897 (active)
- normalized growth (locus YGL227W, strain vid30, hits give low values): 0.912 (active)
- normalized growth (locus YGL240W, strain doc1, hits give low values): 0.772 (active)
- normalized growth (locus YGL248W, strain PDE1, hits give low values): 0.97
- normalized growth (locus YGL253W, strain hxk2, hits give low values): 0.718 (active)
- normalized growth (locus YGR135W, strain pre9, hits give low values): 0.955
- normalized growth (locus YGR252W, strain gcn5, hits give low values): 0.819
- normalized growth (locus YHR013C, strain ard1, hits give low values): 0.789 (active)
- normalized growth (locus YHR027C, strain rpn1, hits give low values): 0.93
- normalized growth (locus YHR030C, strain SLT2, hits give low values): 1.06
- normalized growth (locus YHR079C, strain IRE1 (second series), hits give low values): 1.03
- normalized growth (locus YHR094C, strain hxt1, hits give low values): 1.03
- normalized growth (locus YHR129C, strain ARP1, hits give low values): 1.03
- normalized growth (locus YHR142W, strain chs7, hits give low values): 0.683 (active)
- normalized growth (locus YHR200W, strain rpn10, hits give low values): 1.03
- normalized growth (locus YIL066C, strain RNR3, hits give low values): 1.01
- normalized growth (locus YIL073C, strain SPO22, hits give low values): 0.925
- normalized growth (locus YIL125W, strain kgd1, hits give low values): 0.976
- normalized growth (locus YIR030C, strain dcg1, hits give low values): 1.02
- normalized growth (locus YJL092W, strain hpr5, hits give low values): 0.923
- normalized growth (locus YJL095W, strain BCK1 (second series), hits give low values): 0.823 (active)
- normalized growth (locus YJL095W, strain BCK1, hits give low values): 0.973
- normalized growth (locus YJL115W, strain asf1, hits give low values): 0.928
- normalized growth (locus YJL129C, strain trk1, hits give low values): 0.901
- normalized growth (locus YJL134W, strain LCB3, hits give low values): 1.05
- normalized growth (locus YJL154C, strain vps35, hits give low values): 0.938
- normalized growth (locus YJL164C, strain tpk1, hits give low values): 0.855 (active)
- normalized growth (locus YJL166W, strain qcr8, hits give low values): 0.824 (active)
- normalized growth (locus YJL168C, strain set2, hits give low values): 1.03
- normalized growth (locus YJL187C, strain SWE1 (second series), hits give low values): 0.982
- normalized growth (locus YJL187C, strain SWE1, hits give low values): 0.913 (active)
- normalized growth (locus YJR043C, strain POL32, hits give low values): 0.979
- normalized growth (locus YJR075W, strain HOC1, hits give low values): 1.03
- normalized growth (locus YKL009W, strain mrt4, hits give low values): 0.801 (active)
- normalized growth (locus YKL068W, hits give low values): 1.03
- normalized growth (locus YKL085W, strain MDH1 (second series), hits give low values): 1.03
- normalized growth (locus YKL085W, strain MDH1, hits give low values): 1.03
- normalized growth (locus YKL160W, strain elf1, hits give low values): 0.862 (active)
- normalized growth (locus YKL190W, strain CNB1, hits give low values): 1.03
- normalized growth (locus YKR001C, strain vps1, hits give low values): 0.96
- normalized growth (locus YKR026C, strain gcn3, hits give low values): 0.93
- normalized growth (locus YKR091W, strain srl3, hits give low values): 0.935
- normalized growth (locus YLL001W, strain dnm1, hits give low values): 0.874 (active)
- normalized growth (locus YLL026W, hits give low values): 0.899 (active)
- normalized growth (locus YLL041C, strain sdh2, hits give low values): 0.941
- normalized growth (locus YLR027C, strain aat2, hits give low values): 0.926
- normalized growth (locus YLR039C, strain RIC1, hits give low values): 0.963
- normalized growth (locus YLR058C, strain SHM2, hits give low values): 1.01
- normalized growth (locus YLR102C, strain apc9, hits give low values): 1.03
- normalized growth (locus YLR221C, strain rsa3, hits give low values): 0.872 (active)
- normalized growth (locus YLR258W, strain gsy2, hits give low values): 0.859 (active)
- normalized growth (locus YLR262C, strain YPT6 (second series), hits give low values): 0.728 (active)
- normalized growth (locus YLR262C, strain YPT6, hits give low values): 0.875
- normalized growth (locus YLR268W, strain sec22, hits give low values): 0.936
- normalized growth (locus YLR320W, strain mms22, hits give low values): 0.597 (active)
- normalized growth (locus YLR330W, strain CHS5, hits give low values): 1.04
- normalized growth (locus YLR342W, strain FKS1 (second series), hits give low values): 0.873
- normalized growth (locus YLR342W, strain FKS1, hits give low values): 0.904 (active)
- normalized growth (locus YLR357W, strain rsc2, hits give low values): 0.948
- normalized growth (locus YLR370C, strain arc18, hits give low values): 0.894 (active)
- normalized growth (locus YLR371W, strain rom2, hits give low values): 1.04
- normalized growth (locus YLR384C, strain iki3, hits give low values): 0.935
- normalized growth (locus YLR418C, strain cdc73, hits give low values): 0.918
- normalized growth (locus YML016C, strain PPZ1, hits give low values): 1.05
- normalized growth (locus YML032C, strain rad52, hits give low values): 0.96
- normalized growth (locus YML120C, strain ndi1, hits give low values): 0.837 (active)
- normalized growth (locus YML124C, strain tub3, hits give low values): 1.04
- normalized growth (locus YMR058W, strain fet3, hits give low values): 0.852 (active)
- normalized growth (locus YMR078C, strain ctf18, hits give low values): 1.02
- normalized growth (locus YMR125W, strain sto1, hits give low values): 0.795 (active)
- normalized growth (locus YMR129W, hits give low values): 0.945
- normalized growth (locus YMR205C, strain PFK2, hits give low values): 0.768 (active)
- normalized growth (locus YMR223W, strain ubp8, hits give low values): 0.99
- normalized growth (locus YMR231W, strain pep5, hits give low values): 0.946
- normalized growth (locus YMR307W, strain GAS1, hits give low values): 0.955
- normalized growth (locus YNL067W, strain RPL9B, hits give low values): 0.969
- normalized growth (locus YNL071W, strain lat1, hits give low values): 0.665 (active)
- normalized growth (locus YNL209W, strain ssb2, hits give low values): 0.936
- normalized growth (locus YNL233W, strain BNI4, hits give low values): 1.02
- normalized growth (locus YNL248C, strain rpa49, hits give low values): 0.884 (active)
- normalized growth (locus YNL250W, strain rad50, hits give low values): 0.993
- normalized growth (locus YNL271C, strain bni1, hits give low values): 0.995
- normalized growth (locus YNL298W, strain CLA4, hits give low values): 0.934
- normalized growth (locus YNL307C, strain MCK1, hits give low values): 1.02
- normalized growth (locus YNL322C, strain KRE1 (second series), hits give low values): 0.953
- normalized growth (locus YNR049C, strain mso1, hits give low values): 0.916 (active)
- normalized growth (locus YNR052C, strain pop2, hits give low values): 0.918
- normalized growth (locus YOL006C, strain TOP1, hits give low values): 0.93
- normalized growth (locus YOL012C, strain htz1): 1.9
- normalized growth (locus YOL147C, strain pex11, hits give low values): 1.03
- normalized growth (locus YOR001W, strain rrp6, hits give low values): 0.864 (active)
- normalized growth (locus YOR061W, strain CKA2, hits give low values): 1.02
- normalized growth (locus YOR069W, strain VPS5, hits give low values): 1.02
- normalized growth (locus YOR070C, strain gyp1, hits give low values): 0.901 (active)
- normalized growth (locus YOR080W, strain dia2, hits give low values): 0.928
- normalized growth (locus YOR083W, strain WHI5, hits give low values): 0.862 (active)
- normalized growth (locus YOR106W, strain vam3, hits give low values): 0.806 (active)
- normalized growth (locus YOR136W, strain idh2, hits give low values): 1.02
- normalized growth (locus YOR144C, strain elg1, hits give low values): 0.994
- normalized growth (locus YOR184W, strain ser1, hits give low values): 0.802 (active)
- normalized growth (locus YOR265W, strain rbl2, hits give low values): 0.935
- normalized growth (locus YOR270C, strain vph1, hits give low values): 0.539 (active)
- normalized growth (locus YOR290C, strain snf2, hits give low values): 0.734 (active)
- normalized growth (locus YOR316C, strain cot1, hits give low values): 1.03
- normalized growth (locus YPL051W, strain arl3, hits give low values): 0.854 (active)
- normalized growth (locus YPL078C, strain atp4, hits give low values): 0.825 (active)
- normalized growth (locus YPL106C, strain sse1, hits give low values): 0.788 (active)
- normalized growth (locus YPL240C, strain hsp82, hits give low values): 0.923 (active)
- normalized growth (locus YPR119W, strain clb2, hits give low values): 1.04
- normalized growth (locus YPR141C, strain kar3, hits give low values): 1.04
- normalized growth (locus YPR163C, strain tif3, hits give low values): 0.993
- normalized growth (locus YPR167C, strain met16, hits give low values): 1.02
- normalized growth (strain wtn01, hits give low values): 0.93
